Our source for the inhibition values is PubChem BioAssay AID652154 (Broad Institute, 2013).

Among all 360,000 compounds or so, about 4,200 (1.2%) were called active. Many of the other results were omitted from the sample, so actives are more common in it than they were. A number with no mark means an inactive call.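 Rule for the calls: active = mean replicate inhibition at least 60% with every replicate also reaching 60%; inconclusive = only one of the two criteria is met; inactive = mean below 60% and not all replicates reaching 60%.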

The assay can be described thus: inhibitors of PAX8-driven TPO luciferase reporter, primary screen, RMG-I cells, single concentration (AID 652154).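 Note: luciferase light reporting Pax8 driven TPO promoter activity; plate controls were median of neutral control wells for no effect and mitoxantrone controls for full effect.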 The settings on record: SteadyGlo, 24 h, at 12.6 µM, hits give high values.
Take `O=C(Nc1ccccc1F)N1CC(=O)N2[C@H](C1)[C@@H](c1ccc(C#CC3CC3)cc1)[C@@H]2CO`: the inhibition is -14.6%.
As for `CN1CCN(C(=O)C[C@H]2C[C@@H]3c4cc(NS(=O)(=O)c5ccc(F)cc5)ccc4O[C@@H]3[C@@H](CO)O2)CC1`, the inhibition was -4.63%.
As to `CCCNC(=O)Nc1ccc2c(c1)C(=O)N(C)C[C@@H](OC)[C@H](C)CN(C(=O)C1CCCCC1)[C@H](C)CO2`, the inhibition was 12.3%.
`Cn1ccc(=Nc2ccc(NC(=O)c3ccc(N=c4ccn(C)c5ccc([N+](=O)[O-])cc45)cc3)cc2)cc1`: the inhibition is 79.6% (active).
The result for `Cn1c(CCN2CCN(c3ccccn3)CC2)nc2cc(NS(=O)(=O)c3ccc(F)cc3)ccc21` reads 50.3%; that for `C[C@@H]1CN([C@@H](C)CO)C(=O)c2cc(NS(=O)(=O)c3cccs3)ccc2O[C@@H](C)CCCCO[C@@H]1CN(C)C(=O)NC1CCCCC1`, 1.62%; that for `N#C[C@@H]1[C@@H](c2ccc(C3=CCCC3)cc2)[C@@H](CO)N1C(=O)C1CCCC1`, 3.84%.
Then `O=C(c1cccc(F)c1)N1CCCCN2[C@@H](CO)[C@H](c3ccc(-c4cncnc4)cc3)[C@@H]2C1`, with 2.95%.
Take `C/C=C/c1ccc([C@@H]2[C@H](CO)N(CC3CCCC3)C23CN(C(=O)CC)C3)cc1`: the inhibition was 18.8%.
The result for `C#Cc1cc(N2CCN(C(=O)c3ccoc3)CC2)n2nc(-c3cccc(Cl)c3)cc2n1` reads 107% (active).
The result for `CC(C)C#Cc1ccc2c(c1)O[C@@H](CN(C)C(=O)Nc1ccccc1)[C@H](C)CN([C@H](C)CO)S2(=O)=O` reads 15.8%; that for `Cn1c(CC(=O)NNC(=O)c2ccccc2F)nc2ccccc21`, 74.1% (active).
The result for `C[C@@H]1CN([C@H](C)CO)C(=O)Cc2cc(NC(=O)C3CC3)ccc2O[C@H]1CN(C)Cc1ccc(Cl)c(Cl)c1` reads 11.3%; that for `COc1ccc(CN(C)C[C@@H]2OCCCC[C@@H](C)Oc3ccc(NS(=O)(=O)c4ccc(F)cc4)cc3C(=O)N([C@@H](C)CO)C[C@H]2C)cc1`, -7.37%; that for `COc1ccccc1NC(=O)N1CC(=O)N2[C@@H](CO)[C@H](c3ccc(C#CC4CC4)cc3)[C@@H]2C1`, -15.3%.
With `CSc1ccc(-c2c(C#N)c(N)nc3c2c(C)nn3-c2ccccc2)cc1`, the inhibition is 66.4% (active).
Take `COc1ccc(-c2cc(C(F)(F)F)nc(S(C)(=O)=O)n2)cc1OC`: the inhibition is 122% (active).
Regarding `C[C@@H]1CN([C@H](C)CO)C(=O)c2cc(Br)cnc2O[C@@H]1CN(C)C(=O)Nc1ccc(F)cc1`, the inhibition is 9.97%.
The result for `N#C[C@@H]1N[C@@H](CO)[C@@H]1c1ccc(C#Cc2ccccc2F)cc1` reads -118%.
The result for `COc1cc2c(cc1OC)CN(C(=O)c1ccc(S(=O)(=O)N3CCCCCC3)cc1)CC2` reads 11.3%; that for `CCC(=O)N(C)C[C@@H]1Oc2cc(-c3ccccc3OC)ccc2S(=O)(=O)N([C@H](C)CO)C[C@H]1C`, -9.48%; that for `C[C@@H]1CCCCO[C@H](CN(C)C(=O)Nc2ccc(C(F)(F)F)cc2)[C@H](C)CN([C@H](C)CO)C(=O)c2cc(NC(=O)Nc3ccc(C(F)(F)F)cc3)ccc2O1`, 17.5%.
In the case of `O=C(CC1CC1)N[C@@H]1C[C@@H]2O[C@H](CO)CC[C@@H]2O[C@@H]1CCc1ccc(C#Cc2ccccc2)cc1`, the inhibition was -44%.
`C[C@@H]1CCCCO[C@@H](CN(C)CC2CC2)[C@H](C)CN([C@H](C)CO)C(=O)c2cc(NS(=O)(=O)c3ccccc3)ccc2O1`: the inhibition was 3.85%.
The result for `CO[C@H]1CN(C)C(=O)c2cc(NC(=O)c3ccc4c(c3)OCO4)ccc2OC[C@@H](C)N(CCC(F)(F)F)C[C@H]1C` reads -3.09%; that for `CCCN(C)C[C@H]1Oc2cc(C#CCC3CCCC3)ccc2S(=O)(=O)N([C@@H](C)CO)C[C@@H]1C`, 2%; that for `C[C@H](CO)N1C[C@H](C)[C@@H](CN(C)Cc2cncnc2)Oc2cc(-c3ccccc3)ccc2S1(=O)=O`, 1.94%.
As to `CC=Cc1ccc2n(c1=O)C[C@H]1[C@H](CO)[C@@H](C(=O)N3CCCCC3)N(Cc3ccccn3)[C@@H]21` (mixture of isomers), the inhibition is 0.555%.
On to `C[C@@H]1CN([C@@H](C)CO)C(=O)Cc2cc(NC(=O)Cc3ccccc3)ccc2O[C@@H]1CN(C)Cc1ccc2c(c1)OCO2`, for which the inhibition was 13.6%.
As for `C[C@@H]1CCCCO[C@H](CN(C)Cc2ccc(C(F)(F)F)cc2)[C@H](C)CN([C@H](C)CO)C(=O)c2cc(NC(=O)Nc3ccc(F)cc3)ccc2O1`, the inhibition was 92.5% (active).
For `O=C(OCC(=O)N1CCN(C(=O)c2ccco2)CC1)c1ccc(Cl)c(Cl)c1`, the inhibition was 6.78%.
The result for `CCN1/C(=C\c2ccc3ccccc3[n+]2CC)Sc2cc(C)ccc21` reads 93.7% (active).
Then `CC(=O)c1ccc(S(=O)(=O)NCc2nnnn2-c2ccccc2)cc1`, with 3.71%; and `COc1cccc(S(=O)(=O)N2CCCCN3[C@H](C2)[C@@H](c2ccc(C4=CCCCC4)cc2)[C@@H]3CO)c1`, with 12.7%.
Then `COc1ccc(S(=O)(=O)Nc2cccc3c2O[C@@H](CN(C)Cc2ccc(-c4ccccc4)cc2)[C@H](C)CN([C@H](C)CO)C3=O)cc1`, with -16.5%; and `Cc1ccc(-c2nc3ccc(Br)cn3c2Cc2ccccc2C(F)(F)F)cc1`, with -163%; and `O=C(Nc1ccccc1)Nc1ccc2c(c1)[C@@H]1C[C@@H](CC(=O)N3CCCCC3)O[C@H](CO)[C@@H]1O2`, with -0.47%.
For `COc1ccc2c3c([nH]c2c1)[C@H](CO)N(C(=O)C1CCCCC1)CC31CCN(C(=O)c2ccncc2)CC1`, the inhibition was 3.94%.
With `Cc1ccc(S(=O)(=O)Nc2ccc3c(c2)C(=O)N([C@@H](C)CO)C[C@@H](C)[C@H](CN(C)Cc2ccc(Cl)c(Cl)c2)OCCCC[C@@H](C)O3)cc1`, the inhibition was 75.8% (active).
The result for `CCC(=O)Nc1ccc2c(c1)OC[C@@H](C)N(Cc1ccccc1OC)C[C@H](C)[C@H](OC)CN(C)C2=O` reads -6.79%; that for `COCC(=O)N(C)C[C@@H]1Oc2cc(C3=CCCC3)ccc2S(=O)(=O)N([C@@H](C)CO)C[C@H]1C`, -21%.
Then `COc1ccc(CN2[C@H](CO)[C@@H]3c4ccccc4N(C(=O)C4CC4)C[C@@H]32)cc1`, with 5.67%; and `OCCCNc1nccc(-c2cc(Nc3cccc(Cl)c3)ncn2)n1`, with 107% (active).
For `Cn1cnc(CCNC(=O)C[C@H]2CC[C@H]3[C@@H](COC[C@@H](O)CN3C(=O)Nc3ccc(C(F)(F)F)cc3)O2)c1`, the inhibition was -9.72%.
As for `O=C(Nc1cccc(F)c1)N[C@@H]1CC[C@@H](CCn2cc(Cc3ccccc3)nn2)O[C@@H]1CO`, the inhibition was 3.01%.
Take `Cc1onc(C(=O)NN)c1C(=O)N1CCN(C(c2ccccc2)c2ccccc2)CC1`: the inhibition is 17.8%.
Then `CCCNC(=O)Nc1ccc2c(c1)C(=O)N(C)C[C@@H](OC)[C@H](C)CN(CCC)[C@@H](C)CO2`, with -1.74%.
The result for `CCN1[C@@H]2c3cccc(=O)n3C[C@H]1[C@H](CO)[C@H]2C(=O)NC1Cc2ccccc2C1` reads -4.92%; that for `CC1=C(C(=O)OC2CCCCC2)C(c2ccccc2F)NC(=O)N1` (stereo not drawn), 23.9%; that for `COc1cc(OC)cc(C(=O)N[C@H](C(=O)OCC(=O)NC(C)c2ccccc2)C(C)C)c1` (stereo partly drawn), -10.5%.
Then `CCOC(=O)c1c(C)[nH]c2c1-c1ccccc1C(=O)C2=O`, with 107% (active).
As for `C[C@H](CO)N1C[C@H](C)[C@H](CN(C)Cc2ccc(C(F)(F)F)cc2)OCCCC[C@H](C)Oc2ccc(NS(=O)(=O)c3ccc(Cl)cc3)cc2C1=O`, the inhibition is 19.1%.
Then `Clc1ccc2nc(-c3ccccc3)nc(C(Cl)Cl)c2c1`, with 32.4%; and `COc1ccccc1-c1ccc([C@H]2[C@H](CO)N(C(=O)C3CC3)C23CN(C(C)=O)C3)cc1`, with 1.61%.
Regarding `C[C@@H](NC(=O)C[C@H]1C=C[C@@H](NC(=O)CN2CCOCC2)[C@@H](CO)O1)c1ccccc1`, the inhibition was -7.59%.
`O=C(CC(=O)N/N=C\c1ccc(F)cc1)NCCc1ccccc1`: the inhibition is 16.1%.
On to `Cc1nc2c(c(C)nn2-c2ccccc2)c(C)c1C`, for which the inhibition was 12.6%.
Then `CC(C)NC(=O)Nc1ccc2c(c1)C(=O)N([C@@H](C)CO)C[C@@H](C)[C@@H](CN(C)C(=O)Nc1ccc(C(F)(F)F)cc1)OCCCC[C@H](C)O2`, with -21.5%; and `CC[C@H](C)[C@H]1CNC(=O)C(=O)N1CC1CCN(CCc2ccc(OC)c(OC)c2)CC1`, with 5.58%; and `CCCNC(=O)C[C@H]1CC[C@H]2[C@H](COc3ccc(NC(=O)CC)cc3C(=O)N2C)O1`, with -14.6%.
The result for `COc1ccc(S(=O)(=O)N(C)C[C@H]2Oc3c(NC(=O)C4CCOCC4)cccc3C(=O)N([C@@H](C)CO)C[C@@H]2C)cc1` reads -8.86%; that for `CCCN1[C@H](C(=O)N2CCOCC2)[C@@H](CO)[C@@H]2Cn3c(ccc(/C=C/c4ccccc4)c3=O)[C@@H]21`, 78.4% (active); that for `CO[C@@H]1CN(C)C(=O)c2cc(NC(=O)C3CC3)ccc2OC[C@H](C)N(CC2CC2)C[C@H]1C`, 7.02%.

The inhibition is the relative decrease from the control value, in per cent.
